# Source: PubChem BioAssay (NCATS)
# Unmarked numbers belong to inactive results. Records with an inconclusive call do not appear. Entries that show only a call come without a potency. Calls of active or inactive are those of the source. Unless noted, calls follow the shape of the dose curve; as a rule, active = well fitted curve in the direction sought with a large enough effect; inconclusive = small, poorly fitted or top-dose-only effect, or another doubt; inactive = no such curve, though single readings can be large; an effect the other way counts as inactive or inconclusive.
# Tests used:
# [1] = Vero cells viability qHTS for Zika virus inhibitors (AID 1347167)
# Procedure, shortened: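 Luminescent ATP readout (CellTiter Glo) after 30 min at 37 degrees C gives viability; cells in DMEM + 4% FBS were treated 24 to 48 hours with compound, following overnight attachment.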
# [2] = qHTS to identify inhibitors of the type 1 interferon - major histocompatibility complex class I in skeletal muscle: primary screen against the NCATS Mechanism Interrogation Plate v5.0 (MIPE) Libary (AID 1347411); also: nearly all actives have a fitted effect of over 65% in size
# Procedure, shortened: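 Seed engineered human myoblasts (HLA-B HiBit) in medium without dexamethasone containing 4 ng/ml IFN-beta; after 1 hr add compound titrations (top 46 uM final). Incubate 24 hrs at 37 C, lyse 10 min with HiBiT reagent, read luminescence.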
# [3] = molecular target: Calcium and integrin-binding protein 1 (Homo sapiens) (UniProt Q99828); assay: Primary qHTS for Identification of Calcium Integrin Binding Protein 1 (CIB1) Competitor (AID 1508620); also: potency is read from the fitted curve at half-maximal effect;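 as to activity change, negative = inhibition: GST tagged CIB1 binding a fluorescein labelled alphaIIb integrin peptide tracer; top concentration of the series differs between compounds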
# Calcium and integrin-binding protein 1 (Homo sapiens), sequence (Q99828 whole entry, looked up): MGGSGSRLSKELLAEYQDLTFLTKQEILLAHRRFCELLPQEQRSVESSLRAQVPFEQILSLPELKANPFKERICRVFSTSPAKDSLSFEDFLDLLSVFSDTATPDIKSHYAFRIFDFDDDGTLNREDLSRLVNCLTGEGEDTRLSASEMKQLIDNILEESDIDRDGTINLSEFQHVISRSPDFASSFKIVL
# Procedure, shortened: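 CIB1-GST (1 uM final) and compound incubated 15 min at room temperature before adding FITC-alphaIIb peptide tracer (100 nM final). Competition for binding read by fluorescence polarization (ex 480, em 540) after another 15 min at room temperature.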
# [4] = Primary qHTS for small molecule stabilizers of the endoplasmic reticulum resident proteome: Secreted ER Calcium Modulated Protein (SERCaMP) assay (AID 1508630); also: potency is read from the fitted curve at half-maximal effect
# Procedure, shortened: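 The SH-SY5Y reporter protocol was run at 3 concentrations up to 38.3 uM (primary) or 11 concentrations (follow-up): 16 h compound, 100 nM thapsigargin for 4 h, then extracellular luciferase luminescence.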
# [5] = Tertiary RLuc qRT-PCR qHTS assay for Zika virus inhibitors (AID 1347169); also: nearly all actives have a fitted effect of over 55% in size; also: potency is read from the fitted curve at half-maximal effect; as to activity change, negative = inhibition: top concentration of the series differs between compounds
# Procedure, shortened: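 Luminescence read-out: live-cell Renilla luciferase substrate applied to infected Vero cells, signal measured after 1-1.5 hrs. Cells had received compound before ZIKV-RLuc (Cambodian strain, MOI 1-2) infection and were incubated 48-72 hrs at 37 degrees C.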
# [6] = qHTS for inhibitors of adenylyl cyclases using a fission yeast platform: a pilot screen against the NCATS LOPAC library (AID 1347410)
# Procedure, shortened: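 Read-out: fbp1-GFP fluorescence by laser scanning cytometry (488 nm laser), a gain of signal when AC/cAMP-PKA signalling is inhibited. Strain CHP2027 expressing AC9, GNAS and PDE4D2; compounds at up to 57 µM; 18 h, 30C.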
# [7] = Validation qHTS assay for inhibitors of Activation Induced Cytidine Deaminase (AID): UDG Counterscreen signal (AID 1347427)
# Procedure, shortened: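 Fluorescence at 560 nm excitation, 665 nm emission reports UDG signal after 250 mM NaOH (2x) addition and 30 min. Enzymes (AID 1 uM, UDG 2 U/mL, at 4/3x) preincubated 10 min with compound, then 4 h with 4x 250 nM DJC20/DJC23 substrate at room temperature.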
# [8] = molecular target: Single-stranded DNA cytosine deaminase (Homo sapiens) (UniProt Q9GZX7); assay: Validation qHTS assay for inhibitors of Activation Induced Cytidine Deaminase (AID): AID signal (AID 1347429)
# Single-stranded DNA cytosine deaminase (Homo sapiens), sequence (Q9GZX7 whole entry, looked up): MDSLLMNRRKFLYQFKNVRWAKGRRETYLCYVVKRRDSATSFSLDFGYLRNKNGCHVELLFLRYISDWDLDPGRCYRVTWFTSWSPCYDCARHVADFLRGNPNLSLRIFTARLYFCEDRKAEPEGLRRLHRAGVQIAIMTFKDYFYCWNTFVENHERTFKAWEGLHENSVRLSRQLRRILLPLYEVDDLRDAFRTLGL
# Procedure, shortened: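 Steps: dispense AID with UDG; pin-transfer compound up to 114 uM final; add DJC20/DJC23 substrate and hold 4 hr at room temperature; add NaOH, hold 30 min; read FRET signal (540/590 nm).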
# [9] = molecular target: Calcium and integrin-binding protein 1 (Homo sapiens) (UniProt Q99828); assay: Validation qHTS for Identification of Calcium Integrin Binding protein 1 (CIB1) Competitor (AID 1508618)
# Procedure, shortened: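 Fluorescence polarization with 1 uM CIB1-GST and 100 nM FITC-alphaIIb peptide in HEPES pH 7.4, NaCl, 5 mM CaCl2, Tween20. Compounds at up to 114 uM final, preincubated with protein 15 min; read after 15 min more at RT.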
# [10] = molecular target: Calcium and integrin-binding protein 1 (Homo sapiens) (UniProt Q99828); assay: Confirmatory qHTS for Identification of Calcium Integrin Binding Protein 1 (CIB1) Competitor (AID 1508617); also: nearly all actives have a fitted effect of over 65% in size; also: potency is read from the fitted curve at half-maximal effect
# Procedure, shortened: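 FP competition: CIB1-GST (1 uM final) in 5 mM HEPES pH 7.4, 125 mM NaCl, 5 mM CaCl2, 0.01% Tween20 preincubated 15 min RT with compounds (up to 114 uM), then FITC-alphaIIb peptide (100 nM), 15 min RT; Ex 480/Em 540.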
# [11] = molecular target: Cytochrome P450 2D6 (Homo sapiens) (UniProt P10635); assay: Cytochrome P450 family 2 subfamily D member 6 (CYP2D6) small molecule antagonists: luciferase biochemical (cell-free) qHTS assay (AID 1645840; active = well fitted curve in the direction sought with a large enough effect in the repeat runs; an effect the other way counts as inactive or inconclusive; also: nearly all actives have a fitted effect of over 55% in size; also: potency is read from the fitted curve at half-maximal effect; as to activity change, negative = inhibition: series mostly up to about 57 µM)
# Cytochrome P450 2D6 (Homo sapiens), sequence (P10635 whole entry, looked up): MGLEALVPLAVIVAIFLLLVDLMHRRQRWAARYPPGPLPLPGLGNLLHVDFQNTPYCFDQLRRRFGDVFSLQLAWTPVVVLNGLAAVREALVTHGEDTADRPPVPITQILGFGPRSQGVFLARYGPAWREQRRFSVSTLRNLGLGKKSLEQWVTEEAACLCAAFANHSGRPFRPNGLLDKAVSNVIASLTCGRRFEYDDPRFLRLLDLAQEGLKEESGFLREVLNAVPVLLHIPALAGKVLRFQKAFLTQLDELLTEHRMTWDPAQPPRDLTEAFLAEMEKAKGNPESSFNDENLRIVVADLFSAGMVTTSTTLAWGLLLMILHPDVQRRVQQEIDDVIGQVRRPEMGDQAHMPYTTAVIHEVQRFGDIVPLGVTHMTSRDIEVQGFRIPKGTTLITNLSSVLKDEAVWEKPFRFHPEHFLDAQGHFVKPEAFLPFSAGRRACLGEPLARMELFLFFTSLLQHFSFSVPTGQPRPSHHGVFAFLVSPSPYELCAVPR
# Procedure, shortened: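 P450-Glo CYP2D6 system: proluciferin substrate converted by enzyme to luciferin, read by luminescence proportional to activity. Enzyme-substrate mix with compound 10 min at room temperature, then NADPH regeneration 1 h before detection reagent.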
# [12] = qHTS to identify inhibitors of the type 1 interferon - major histocompatibility complex class I in skeletal muscle: primary screen against the NCATS Pharmaceutical Collection (AID 1347407);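 also: luminescence of HiBiT knocked into endogenous HLA-B as interferon-induced MHC class I level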
# Procedure, shortened: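 HLA-B HiBiT myoblasts, dexamethasone-free growth medium + 4 ng/ml IFN-b; compounds pinned 1 h after seeding, […] from 46 uM; 24 h, 37 C, 5% CO2; lytic HiBiT detection, 10 min RT, luminescence.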
# [13] = molecular target: Protein phosphatase 1D (Homo sapiens) (UniProt O15297); assay: RapidFire Mass Spectrometry qHTS Assay for Modulators of WT P53-Induced Phosphatase 1 (WIP1) (AID 1347424);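 also: amount of dephosphorylated VEPPL-S-QETFS peptide product formed by WIP1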; also: potency is read from the fitted curve at half-maximal effect; as to activity change, negative = inhibition: series mostly up to about 63 µM
# Protein phosphatase 1D (Homo sapiens), sequence (O15297 whole entry, looked up): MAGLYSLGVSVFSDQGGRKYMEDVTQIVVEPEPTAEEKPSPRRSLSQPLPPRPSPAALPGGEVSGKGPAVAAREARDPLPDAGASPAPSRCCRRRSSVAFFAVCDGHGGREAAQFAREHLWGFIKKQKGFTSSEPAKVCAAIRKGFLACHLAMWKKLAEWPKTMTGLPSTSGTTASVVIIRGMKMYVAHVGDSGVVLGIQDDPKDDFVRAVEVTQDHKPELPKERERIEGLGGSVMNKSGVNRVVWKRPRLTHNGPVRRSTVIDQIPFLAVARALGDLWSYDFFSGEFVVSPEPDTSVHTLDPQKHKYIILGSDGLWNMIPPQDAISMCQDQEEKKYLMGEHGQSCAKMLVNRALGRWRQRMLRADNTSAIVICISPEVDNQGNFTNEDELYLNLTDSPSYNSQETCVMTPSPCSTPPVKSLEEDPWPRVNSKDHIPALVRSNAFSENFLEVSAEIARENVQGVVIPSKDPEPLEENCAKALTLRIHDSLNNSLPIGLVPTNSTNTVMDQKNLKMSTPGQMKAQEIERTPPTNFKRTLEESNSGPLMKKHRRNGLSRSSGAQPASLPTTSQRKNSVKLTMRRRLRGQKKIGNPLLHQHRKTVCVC
# Procedure, shortened: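 RapidFire mass spectrometry measured dephosphorylated peptide after 5 min room-temperature reaction of 2 uM VEPPL-pS-QETFS with 10 nM WIP1 (50 mM Tris-HCl pH 7.5, 30 mM MgCl2, 0.1 mM EGTA, BSA), following 1 hr compound preincubation; 1 uM isotope-labelled product standard.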
# [14] = molecular target: Protein phosphatase 1D (Homo sapiens) (UniProt O15297); assay: Rhodamine-PBP qHTS Assay for Modulators of WT P53-Induced Phosphatase 1 (WIP1) (AID 1347425)
# Procedure, shortened: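 WIP1 (5 nM final) was preincubated with compound for 1 hour at room temperature. It then dephosphorylated 10 uM VEPPL-pS-QETFS peptide in Tris-HCl pH 7.5 with 30 mM MgCl2. Released Pi was detected by 10 uM Rh-PBP fluorescence (ex 525/em 598 nm) read at 1-min intervals for 11 min, as delta f1 - f0.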
# [15] = Primary qHTS for inhibitors of La Crosse Virus (LACV) - induced cell death in SH-SY5Y cells (AID 1508616);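 also: top concentration of the series differs between compounds; higher means more rescue of cells from virus-induced death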
# Procedure, shortened: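 SH-SY5Y, 6000 cells/well; cpd via pin tool in DMSO; LACV 0.01 MOI; 6 d 37C 5% CO2; ATPLite, 5 min RT; luminescence normalized to ±virus DMSO controls.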
# [16] = A High-Content qHTS Against Drug Library for the Identification of Small Molecules that Inhibit DYT1 Early Onset Primary Dystonia-Associated Cell Pathology (AID 1645839; calls by dose curve; also: series mostly up to about 46 µM)
# Procedure, shortened: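 High-content imaging quantified EGFP-TorsinA mislocalization in HEK293-derived cells inducibly expressing DYT1 mutant torsinA, after 48 h exposure to compound given together with tetracycline induction. Cell count served as a toxicity channel alongside %pathology.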
smiles,measurement,setting,value
N#CC1(c2cccc(C(=O)Nc3cc(Oc4ccc5nc(NC(=O)C6CC6)sc5n4)ccc3F)c2Cl)CC1,outcome,[1],inactive
same,Potency,[2],inactive
same,Potency,[3],inactive
same,Potency,[4],inactive
CC[C@H](C)n1cc(C)c2c(C(=O)NCc3c(C)cc(C)[nH]c3=O)cc(-c3ccc(N4CCNCC4)nc3)cc21,outcome,[1],inactive
same,Potency,[5],inactive
same,Potency,[2],inactive
same,Potency,[3],inactive
same,Potency,[4],inactive
CCCCC(C)(C)[C@H](O)C=C[C@H]1[C@H](O)CC(=O)[C@H]1CC=CCCCC(=O)O,Potency,[2],inactive
O=C1Nc2ccc(I)cc2C1=Cc1cc(Br)c(O)c(Br)c1,outcome,[1],inactive
same,Potency,[5],inactive
same,Potency,[3],inactive
O=C(NCCCCN1CCOCC1)c1cc2ccccc2o1,Potency,[2],inactive
same,Potency,[3],inactive
CCOC(=O)[C@H](CCc1ccccc1)N[C@@H](C)C(=O)N1CCCC1C(=O)O (some centres not stated),outcome,[1],inactive
same,Potency,[5],inactive
same,Potency,[3],inactive
C=CCc1cccc(C=NNC(=O)CN2CCN(Cc3ccccc3)CC2)c1O,outcome,[6],inactive
same,outcome,[7],inactive
same,outcome,[8],inactive
same,outcome,[9],inactive
same,Potency,[3],inactive
same,Potency,[4],inactive
COc1cc(Cl)cn2c(-c3cccc(NC4CNC4)n3)cnc12,outcome,[1],inactive
same,Potency,[5],inactive
same,Potency,[3],inactive
same,Potency,[4],inactive
O=C(Nc1ccccc1)Nc1ccc(-c2ccc(C(=O)[C@H]3CCC[C@H]3C(=O)O)cc2)cc1,outcome,[1],inactive
same,Potency,[5],inactive
same,Potency,[3],inactive
same,Potency,[4],inactive
CC(C)(CO)[C@@H](O)C(=O)NCCC(=O)O,Potency,[2],inactive
N#CC(c1ccc(Cl)cc1)c1c(Cl)cc(-n2ncc(=O)[nH]c2=O)cc1Cl (configuration not stated),outcome,[1],inactive
same,Potency,[2],inactive
same,Potency,[3],inactive
same,Potency,[4],inactive
Cc1nc(C(=O)NCC(=O)O)c(O)c2ccc(Oc3ccccc3)cc12,outcome,[1],inactive
same,Potency,[5],inactive
same,Potency,[2],inactive
same,Potency,[10],inactive
same,Potency,[11],inactive
C[C@H]1COC2=C1C(=O)C(=O)c1c2ccc2c1CCCC2(C)C,outcome,[1],inactive
same,Potency,[5],inactive
same,Potency,[10],inactive
same,Potency,[4],inactive
CCCCOCCOc1nc(-c2ccc(C(=O)O)c(F)c2)sc1C,outcome,[1],inactive
same,Potency,[5],inactive
same,Potency,[2],inactive
same,Potency,[3],inactive
same,Potency,[4],inactive
COc1ccc(Cn2ccc3ccc(C(=O)NO)cc32)cc1,Potency,[2],inactive
C[C@@H]1C[C@H]2[C@@H]3CCC4=CC(=O)C=C[C@]4(C)[C@@]3(F)[C@@H](O)C[C@]2(C)[C@@]1(O)C(=O)CO,outcome,[12],inactive
same,Potency,[2],inactive
same,Potency,[13],inactive
same,outcome,[14],inactive
same,outcome,[15],inactive
same,Potency,[3],inactive
same,Potency,[4],inactive
same,outcome,[16],inactive
O=c1cc(-c2ccc(O)c(O)c2)oc2cc(O)cc(O)c12,"activity change, negative = inhibition",[5],46.1% [at 3.57 µM]
same,Potency,[3],inactive
same,Potency,[4],inactive
Cc1ccc2c(c1)C(=O)[C@]1(O)CCN(c3ccccc3)C1=N2,Potency,[5],inactive
same,Potency,[2],inactive
same,Potency,[3],inactive
same,Potency,[4],inactive
CN(C)CCN(Cc1ccc(Cl)cc1)c1ccccn1,outcome,[12],inactive
same,Potency,[13],inactive
same,outcome,[14],inactive
same,outcome,[15],inactive
same,Potency,[3],inactive
same,Potency,[4],inactive
same,Potency,[11],69.2 nM (active)
CN(C)CCCNC(=O)c1ccc(-c2cc(O)c3ncccc3c2)cc1,Potency,[2],inactive
same,Potency,[10],inactive
same,Potency,[3],inactive
OC[C@H]1O[C@@H](OCCc2ccc(O)cc2)[C@H](O)[C@@H](O)[C@H]1O,outcome,[12],inactive
same,Potency,[13],inactive
same,outcome,[14],inactive
same,outcome,[15],inactive
same,Potency,[3],inactive
same,outcome,[16],inactive
same,Potency,[11],inactive
COc1ccc(-c2nc3ccc(C4=NNC(=O)CC4C)cc3[nH]2)cc1 (configuration not stated),outcome,[12],inactive
same,Potency,[2],inactive
same,Potency,[13],inactive
same,outcome,[14],inactive
same,outcome,[15],inactive
same,Potency,[3],inactive
same,Potency,[11],inactive
c1cc(OCCN2CCCCC2)cc(-c2n[nH]c3ccc(-c4ncn[nH]4)cc23)c1,outcome,[1],inactive
same,Potency,[5],inactive
same,Potency,[2],inactive
same,Potency,[3],inactive
COc1cc(Nc2nc3ccccc3nc2NS(=O)(=O)c2ccc(NC(=O)c3ccc(C)c(OC)c3)cc2)cc(OC)c1,outcome,[1],inactive
same,Potency,[2],inactive
same,Potency,[3],inactive
same,Potency,[4],8.41 µM (active)
O=C(Nc1cccc2c(=O)cc(-c3nn[nH]n3)oc12)c1ccc(OCCCCc2ccccc2)cc1,outcome,[1],inactive
same,outcome,[12],inactive
same,Potency,[13],15.8 µM (active)
same,outcome,[15],inactive
same,Potency,[3],inactive
same,Potency,[4],inactive
same,outcome,[16],inactive
CO[C@@H]1C(N(C)C(=O)c2ccccc2)C[C@H]2O[C@]1(C)n1c3ccccc3c3c4c(c5c6ccccc6n2c5c31)C(=O)NC4=O (some centres not stated),Potency,[2],inactive
same,Potency,[10],15.8 µM (active)
same,Potency,[3],19.2 µM (active)
same,Potency,[4],inactive
OC(c1cc(C(F)(F)F)nc2c(C(F)(F)F)cccc12)C1CCCCN1 (configuration not stated),outcome,[1],inactive
same,Potency,[5],16.5 µM (active)
same,Potency,[3],inactive
same,Potency,[4],inactive
COc1ccnc(CS(=O)c2nc3ccc(OC(F)F)cc3[nH]2)c1OC (configuration not stated),outcome,[12],inactive
same,Potency,[2],inactive
same,Potency,[13],inactive
same,outcome,[14],inactive
same,outcome,[15],inactive
same,Potency,[3],inactive
same,Potency,[4],inactive
same,outcome,[16],inactive
